In the supplement of paper PMC10849652:
Of roughly 7,900 targets only a part is listed; those with a hit were picked by preference. About 0.6% of all pairs of compound and target were hits. Values without a mark were called inactive.

Biological target: YPEL5 (UniProt P62699)
Assay: log2 fold change, soluble protein after heating vs DMSO (PISA); higher = thermal stabilisation; K562 cells, 10 uM, 30 min; active = over 0.2 and 3.5 SD of the protein, either way, in both replicates (recomputed)
Outline: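 For each measurement, 10 μM compound was applied for 30 min to K562 cells at 2×10^6 cells/mL. Aliquots were heated for 3 min across 48°C-58°C, pooled, and extracted in PBS with 0.5% NP-40 at 4°C; the supernatant after 21,000xg for 90 min was soluble protein. This was quantified by TMTpro 16plex LC-MS/MS with channel sums equalised, and thermal stability was reported relative to control samples from duplicates, on a log2 fold-change scale.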

YPEL5, sequence (P62699 whole entry, looked up): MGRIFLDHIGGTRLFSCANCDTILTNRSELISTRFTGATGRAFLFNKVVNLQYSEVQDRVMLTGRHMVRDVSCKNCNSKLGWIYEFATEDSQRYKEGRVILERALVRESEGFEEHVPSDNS

Row | Compound | log2 fold change
1 | CN1CCN(CCOc2cc(OC3CCOCC3)c3c(Nc4c(Cl)ccc5c4OCO5)ncnc3c2)CC1 [saracatinib] | 0.069
2 | C[C@@H](N)c1ccc(C(=O)Nc2ccnc3[nH]ccc23)cc1 | 0.163
3 | Fc1ccc(Cl)cc1-c1nc(Nc2ccncc2)c2nccnc2n1 | -0.028
4 | c1cc(OCCN2CCCCC2)cc(-c2n[nH]c3ccc(-c4nnc[nH]4)cc23)c1 | 0.067
5 | C/C(=N\NC(=O)c1cccc(S(=O)(=O)N2CCOCC2)c1)c1cc(Cl)ccc1O | 0.032
6 | NC1(c2ccc(-c3nc4ccn5c(=O)[nH]nc5c4cc3-c3ccccc3)cc2)CCC1 | -0.026
7 | Cc1cccc(-c2[nH]c(C(C)(C)C)nc2-c2ccc3nccnc3c2)n1 | 0.097
8 | CC(C)N(C[C@H]1O[C@@H](n2cnc3c(N)ncnc32)[C@H](O)[C@@H]1O)[C@H]1C[C@@H](CCc2nc3cc(C(C)(C)C)ccc3[nH]2)C1 [pinometostat] | 0.068
9 | COc1cc2nc(-c3cc(F)ccc3O)nc(N[C@@H]3CNC[C@H]3C(C)(C)O)c2cc1OC | 0.096
10 | CNC(=O)c1ccccc1Nc1nc(Nc2ccc(N3CCOCC3)cc2OC)ncc1Cl | 0.08
11 | O=C(Nc1nc2ccccc2n1CCN1CCOCC1)c1cccc([N+](=O)[O-])c1 [IRAK-1-4 Inhibitor I] | -0.093
12 | C[C@@H](Oc1cc(-c2cnn(C3CCNCC3)c2)cnc1N)c1c(Cl)ccc(F)c1Cl [crizotinib] | 0.019
13 | COc1cc(Nc2ncc3c(n2)-c2ccc(Cl)cc2C(c2c(F)cccc2OC)=NC3)ccc1C(=O)O [alisertib] | 0.086
14 | CN1CC[C@H](c2c(O)cc(O)c3c(=O)cc(-c4ccccc4Cl)oc23)[C@H](O)C1 [alvocidib] | -0.234
15 | O=C1c2ccccc2-c2n[nH]c3cccc1c23 | -0.158
16 | CNCc1ccc(-c2[nH]c3cc(F)cc4c3c2CCNC4=O)cc1 [rucaparib] | 0.002
17 | COc1cccc2cc(-c3nc([C@H]4CC[C@H](C(=O)O)CC4)n4ncnc(N)c34)[nH]c12 | -0.142
18 | O=C1NC(=O)C(c2cnc3ccccn23)=C1c1cn2c3c(cc(F)cc13)CN(C(=O)N1CCCCC1)CC2 | -0.064
19 | COc1ccc(Cn2ccc3ccc(C(=O)NO)cc32)cc1 | -0.269
20 | CN(C)CC(=O)Nc1ccc2[nH]c(=O)c3ccccc3c2c1 | 0.008
21 | COc1cc(C(=O)O)ccc1NC(=O)[C@@H]1N[C@@H](CC(C)(C)C)[C@](C#N)(c2ccc(Cl)cc2F)[C@H]1c1cccc(Cl)c1F [idasanutlin] | 0.491 (active)
22 | O=C1NC(=NCc2cccs2)S/C1=C\c1ccc2ncccc2c1 | -0.021
23 | NC(=O)c1cnc(N[C@@H]2CCCC[C@@H]2N)nc1Nc1cccc(-n2nccn2)c1 | -0.019
24 | Cc1ccc(-n2nc(C(C)(C)C)cc2NC(=O)Nc2ccc(OCCN3CCOCC3)c3ccccc23)cc1 [doramapimod] | 0.039
25 | CC(=O)c1cnc2ccc(-c3cc(Cl)c(O)c(Cl)c3)nc2c1N[C@H]1CC[C@H](CN(C)C)CC1 | -0.173
